Screening results deposited in PubChem by several laboratories.
Sampled rows, rich in hits. Any-hit rate of the full collection: about 2.8%.
EP2 mod – EP2 receptor (human) modulation; actives 0.83% (n = 260,000); induction, % at 25 µM; P43116; AID 940; EP2-expressing cells, cAMP HTRF FRET, PGE2 co-stimulation;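 active means compounds whose cAMP rise, as percent of the full-agonist control response, exceeds 60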;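 further: rat C6 glioma line stably carrying human EP2 under a CMV promoter; the protocol text gives 20 µM as final concentration; 100% = response of wells given 1 µM PGE2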
Wee1 degr inh – blocks degradation of human Wee1 kinase; HeLa Luc-Wee1K328M stability, luciferase luminescence; 100% = proteasome inhibitor MG132 effect; reporter increase, % at 5 µM; actives 1.2% (n = 220,000);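 active means activation above the mean of all tested compounds plus 3 SD, set per screening run, cut at about 8.8% in these data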;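 further: cells exposed to compound for 20 h before luminescence read; 0% = DMSO alone and 100% = MG132 at 30 µM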
PGE2 EP2 inh – blocks the human prostaglandin E2 receptor EP2. P43116. C6 glioma cells expressing human EP2, cAMP TR-FRET; cells stimulated with saturating PGE2. inhibition, % at 25 µM. actives 0.52% (n = 260,000). AID 1422;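 active means percent inhibition above 40 after rounding to a whole number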;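 further: rat C6 glioma host cells with rolipram phosphodiesterase inhibitor present; the protocol text gives 20 µM as final concentration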
HSV replic up – increases HSV replication in cells | AID 1956 | HSV replication augmentation in cells, fold increase | maximum fold increase | actives 0.005% (n = 220,000); in the data active means maximum fold increase above about 1.5; inconclusive means no clear call, values can overlap the other calls; tested in PC3 cells
Furin inh – blocks human furin protease activity. purified furin, fluorogenic substrate cleavage. inhibition, % at 20 µM or 30 µM. actives 0.061% (n = 220,000). AID 463115; in the data active means inhibition above about 25%
p47phox inh – blocks human p47phox regulatory protein of NADPH oxidases; P14598; p47phox/p22phox peptide binding, fluorescence polarization, 2 h; inhibition, % at 24.7 µM; actives 0.53% (n = 220,000); AID 1274;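 active means inhibition above about 30%, limit read from the data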;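 further: 0% = p47phox with labelled peptide and 100% = labelled peptide alone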
Target sequence (P14598 whole entry, looked up): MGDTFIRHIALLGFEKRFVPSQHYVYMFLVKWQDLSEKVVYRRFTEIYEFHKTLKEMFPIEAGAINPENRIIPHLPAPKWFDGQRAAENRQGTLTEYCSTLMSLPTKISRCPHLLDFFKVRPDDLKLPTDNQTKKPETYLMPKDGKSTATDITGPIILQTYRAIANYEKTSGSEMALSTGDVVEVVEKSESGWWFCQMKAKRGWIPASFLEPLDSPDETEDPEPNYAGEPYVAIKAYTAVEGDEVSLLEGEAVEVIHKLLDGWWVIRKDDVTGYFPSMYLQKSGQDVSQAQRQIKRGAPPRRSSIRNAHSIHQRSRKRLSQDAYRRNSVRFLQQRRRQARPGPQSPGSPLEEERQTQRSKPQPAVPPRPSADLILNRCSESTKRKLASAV
* hit, by the source's call; i = inactive; ? = inconclusive; / = no result shown; + = active, no number; ! = a repeat was not active.

SMILES | EP2 mod | Wee1 degr inh | PGE2 EP2 inh | HSV replic up | Furin inh | p47phox inh
COc1ccccc1CC(=O)NC(c1ccc(F)c(F)c1)c1nccn1C (centres undefined) | -11 | / | 5 | / | / | /
Cc1cccc(NC(=S)NCC(c2cccnc2)N(C)C)c1 (centres undefined) | 19 | 1 | 3 | i | -8 | -10
CC(C)[C@@H](Cn1nc(-c2cccs2)ccc1=O)NC(=O)Cn1nnc2ccccc21 | -15 | / | / | / | / | /
CCN(CC)S(=O)(=O)c1cccc(C(=O)N/N=C2\CCCC(=O)C2)c1 | 5 | 0 | 13 | i | -17 | 1
Cc1ccc(NC(=O)NC2CCN(C(=O)N3CCOCC3)CC2)cc1 | -6 | / | 8 | / | / | /
CO/N=C/c1ccc(Sc2ccccc2N)c([N+](=O)[O-])c1 | 0 | 0 | 19 | i | -4 | -8
COc1ccc(CNC(=O)C2CCCN(c3nc(C)cc(C)n3)C2)cc1 (centres undefined) | 0 | / | 10 | / | / | /
Cc1cc(C(F)F)n2nc(C(=O)Nc3sc4c(c3C(=O)OC(C)C)CCCC4)nc2n1 | 67* | / | 13 | / | / | /
CCN1CCN(c2ccc(NC(=O)c3cc(OC)cc(OC)c3)cc2Cl)CC1 | -24 | / | 17 | / | / | /
O=C(NCc1nc(-c2ccccc2Cl)no1)C1(c2ccccc2F)CC1 | -133 | / | 3 | / | / | /
Cc1ccc(-n2nnc3c(=O)n(CC(=O)NCc4ccccc4)cnc32)cc1 | 5 | 15* | 10 | i | -18 | -4
CC(CCCC(C)(C)O)NC(=O)c1ccc(OC2CCN(C(=O)C3CC3)CC2)cc1 (centres undefined) | -35 | 8.9* | 1 | i | -8 | 1
COc1ccc(NC(=O)CCn2nc(C)cc2C)cc1 | 15 | 0 | 18 | i | -13 | 56*
CC1(C)N=C(SCC(=O)Nc2ccc(Cl)cc2Cl)C(c2ccccc2)=N1 | 11 | 3 | 11 | i | -19 | -15
Cc1ccc(C2=Nc3ccccc3N=C(c3ccco3)C2)c(O)c1 | 32 | 0 | 12 | i | -25 | -6
O=C1C2CCCN2C(c2ccco2)N1c1ccc(F)cc1 (centres undefined) | 3 | 10* | 8 | i | -7 | -10
COCCn1nnnc1C(c1ccc(C)cc1)N1CCN(c2ccc(O)cc2)CC1 (centres undefined) | 21 | / | 9 | / | / | /
COc1ccc(NC(=O)N(Cc2ccc(Cl)cc2)Cc2cc3cc(C)ccc3[nH]c2=O)cc1 | -9 | / | 9 | / | / | /
Cc1cccc2cc(CN(C(=O)Nc3ccccc3F)C3CCCC3)c(=O)[nH]c12 | -14 | / | 9 | / | / | /
O=C1c2ccccc2-n2c1nc1ccccc1c2=O | -25 | -2 | 54* | i | -17 | 2
CC(=O)c1c(C)[nH]c(C(=O)NCc2cccs2)c1C | 7 | 1 | 13 | i | -14 | -10
Cc1ccc(-c2c(C(=O)Nc3ccccc3)c(C)[nH]c(=S)c2C#N)o1 | 57 | / | 12 | / | / | /
CC1CCN(c2nc3c(c(=O)[nH]2)CN(Cc2ccnc4ccccc24)CC3)CC1 | -57 | / | 8 | / | / | /
Cn1nc(C(F)(F)F)c(/C=N/OC(=O)c2ccccc2)c1Cl | 12 | 0 | 0 | i | -21 | -4
CCC(C)NC(=O)CSc1nnc(-c2ccccn2)n1-c1cccc(OC)c1 (centres undefined) | -3 | / | 8 | / | / | /
SMILES | EP2 mod | Wee1 degr inh | PGE2 EP2 inh | HSV replic up | Furin inh | p47phox inh
COc1ccc(N(CC(=O)Nc2cccc(SC)c2)S(C)(=O)=O)cc1 | -30 | 9.2* | 1 | i | -16 | -13
COc1cc(NC(=S)NCCCN2CCOCC2)cc(OC)c1 | 16 | 9.6* | 11 | i | -13 | 4
O=C(Nc1nnc(C(F)(F)F)s1)c1ccc(Br)s1 | 4 | 9.8* | 15 | i | -29 | -5
COc1ccc(C(=O)NC(=S)Nc2ccc(S(=O)(=O)Nc3nccs3)cc2)cc1 | -121 | / | 49* | / | / | /
CC1C/C(=N/Nc2nc3ccccc3[nH]2)CC(C)(C)C1 (centres undefined) | -89 | 10* | 13 | / | -29 | -21
O=C(Cc1cccnc1)N1CCC(c2ncncc2-c2ccncc2)CC1 | -29 | / | / | / | / | /
COc1ccc(/C=C/C(=O)c2ccc(NC(=O)c3cccs3)cc2)cc1OC | -4 | 9.2* | 26 | i | -12 | -30
COc1ccc(-c2csc(NC(=O)C3CCCCN3S(=O)(=O)c3ccccc3)n2)cc1 (centres undefined) | -37 | 10* | 10 | i | -17 | -74
c1cc2c3c(cccc3c1)NC1(CCC3(CC1)Nc1cccc4cccc(c14)N3)N2 | -42 | -3 | 89* | i | -36 | 0
CC12CCC(C(=O)N(Cc3ccccc3)Cc3ccccc3)(OC1=O)C2(C)C (centres undefined) | 61* | 3 | 18 | i | -9 | 3
Clc1cccc(-c2nn3c(Cn4cnc5ccccc54)nnc3s2)c1 | -21 | 2 | 5 | i | 34* | -6
O=C(Nc1ccc(O)cc1)C1CC=CCC1 (centres undefined) | -22 | -3 | 1 | i | -28 | 56*
c1cc(-c2sc(-c3ccncc3)c(-c3ccncc3)c2-c2ccncc2)ccn1 | -12 | 1 | 41*! | i | -61 | -20
CCOC(=O)c1ccc(NC(=O)/C=C/c2cccs2)cc1 | -46 | 11* | 32 | i | -2 | -6
Cc1ccccc1N1C(=O)c2sc3nc4c(c(=O)n3c2C1=O)CCC4 | -9 | 1 | 4 | i | 0 | 69*
C=CCNC(=O)CC1C(=O)NCCN1Cc1ccc(-c2ccccc2)cc1 (centres undefined) | -7 | 11* | 7 | i | -8 | 14
COc1ccc(N2CC(C(=O)Nc3ccc(N(C)C)cc3)CC2=O)cc1 (centres undefined) | -20 | / | 6 | / | / | /
Cc1cc(NC(=O)CSc2nc3c(sc4ccccc43)c(=O)n2CCc2ccccc2)n[nH]1 | 6 | 2 | 3 | i | -19 | 32*
CC(=O)c1sc(C(=O)O)c(-c2ccco2)c1-c1ccco1 | -36 | -2 | 43* | i | -12 | -5
CN(c1ccccc1)S(=O)(=O)c1cccc(NC(=O)C2CC(=O)N(Cc3ccccc3)C2)c1 (centres undefined) | 2 | 1 | 4 | i | -18 | +
COc1cc(S(=O)(=O)NC2CCCCC2)ccc1-n1cnnn1 | -55 | / | 10 | / | / | /
O=C(Nc1ccc(-c2cn3ccccc3n2)cc1)c1cc(Br)ccc1O | -20 | / | 45* | / | / | /
CCOC(=O)c1c(NC(=O)COC(=O)Cn2cnc3ccccc32)sc(C)c1C | -9 | 0 | 22 | i | -22 | 5
O=C1NCC2=C1C(c1ccc(Br)cc1)Nc1ccccc1N2 (centres undefined) | -9 | 9.6* | 8 | i | -26 | -6
CN(C)C(CNC(=S)Nc1ccc(F)cc1)c1cccnc1 (centres undefined) | 2 | 10* | 6 | i | -18 | 2
Cc1cccc(N(C(=O)c2csnn2)C(C(=O)NC2CCCC2)c2ccncc2)c1C (centres undefined) | -25 | / | 9 | / | / | /
